Results published in article PMC4336329 (PLoS ONE, 2015).
About 14,000 (4.5%) of roughly 310,000 compounds showed an effect of 50% or more. Effects have a minus sign here. Only a selection was taken, and strong results are over-represented in it overall.

target: human ether-à-go-go-related gene (hERG) potassium channel (human, UniProt Q12809); test: primary screen, population patch clamp on CHO cells stably expressing hERG; higher = less effect of the substance
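Also: peak tail current of the secondary pulse compared with the same well before compound.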

human ether-à-go-go-related gene (hERG) potassium channel, sequence (Q12809 whole entry, looked up): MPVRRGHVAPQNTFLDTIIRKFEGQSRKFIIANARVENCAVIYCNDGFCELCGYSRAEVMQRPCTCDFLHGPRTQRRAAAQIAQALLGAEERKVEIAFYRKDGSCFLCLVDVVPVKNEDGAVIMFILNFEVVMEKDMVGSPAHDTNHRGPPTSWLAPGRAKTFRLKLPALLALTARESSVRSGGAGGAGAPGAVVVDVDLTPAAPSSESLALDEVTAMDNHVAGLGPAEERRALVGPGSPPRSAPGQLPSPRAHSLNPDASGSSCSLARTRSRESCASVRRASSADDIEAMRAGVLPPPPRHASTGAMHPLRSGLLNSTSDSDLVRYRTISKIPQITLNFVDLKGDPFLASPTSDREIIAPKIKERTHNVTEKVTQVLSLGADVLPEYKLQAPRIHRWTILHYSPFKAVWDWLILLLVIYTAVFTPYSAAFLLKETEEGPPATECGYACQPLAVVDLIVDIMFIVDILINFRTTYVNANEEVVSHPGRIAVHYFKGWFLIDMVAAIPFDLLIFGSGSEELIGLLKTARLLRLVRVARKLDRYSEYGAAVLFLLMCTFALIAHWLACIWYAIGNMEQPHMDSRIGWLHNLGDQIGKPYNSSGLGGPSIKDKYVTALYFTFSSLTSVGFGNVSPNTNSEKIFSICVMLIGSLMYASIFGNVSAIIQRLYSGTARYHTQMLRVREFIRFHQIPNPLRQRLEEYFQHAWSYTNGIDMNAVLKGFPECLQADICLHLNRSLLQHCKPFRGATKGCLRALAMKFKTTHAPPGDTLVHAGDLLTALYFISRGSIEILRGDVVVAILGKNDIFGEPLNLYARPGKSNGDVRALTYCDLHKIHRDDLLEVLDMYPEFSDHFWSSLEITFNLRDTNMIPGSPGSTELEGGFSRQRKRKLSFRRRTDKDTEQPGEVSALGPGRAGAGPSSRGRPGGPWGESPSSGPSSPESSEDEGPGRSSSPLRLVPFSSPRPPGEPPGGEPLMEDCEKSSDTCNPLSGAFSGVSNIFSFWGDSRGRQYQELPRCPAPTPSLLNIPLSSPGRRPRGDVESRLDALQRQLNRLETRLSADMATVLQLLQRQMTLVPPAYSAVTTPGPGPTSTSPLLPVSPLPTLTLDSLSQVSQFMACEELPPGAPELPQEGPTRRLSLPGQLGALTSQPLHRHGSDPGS

| Compound | hERG current change (%, negative = inhibition) at 10uM |
| --- | --- |
| COc1ccc2c(C)cc(N3CCCCCC3)nc2c1.O=C(O)C(=O)O | -82% |
| Cc1nn(-c2cccc([N+](=O)[O-])c2)c(N)c1-c1ccccc1 | -68.7% |
| CCCN1CCC(=O)N(CCOc2ccccc2)CC1 | -6.3% |
| Cc1ccc(NC(=O)C[n+]2cc(-c3ccccc3)n3c2CCC3)cc1.[Cl-] | -15.2% |
| CCS(=O)(=O)CCSC(=N)N.Cl | -53.3% |
| Br.Cc1ccc(C)c(C(=O)Cn2c(NCCO)nc3ccccc32)c1 | 6.12% |
| CC(=O)c1c(C)[nH]c(C(=O)CSc2nnc(-c3ccco3)n2Cc2ccccc2)c1C | -61.5% |
| CCN(CC)C(=O)CSc1nnc([C@H](CCSC)NC(=O)OC(C)(C)C)o1 | -8.26% |
| CCOc1ccc(OCCOc2cccc(C(F)(F)F)c2)cc1 | 9.77% |
| O=C(COC(=O)C(Cc1ccccc1)NC(=O)c1ccccc1)c1ccccc1 (stereo not drawn) | -1.84% |
| CC(C)n1c(N2CCN(CC(=O)NCc3cccs3)CC2)nc2ccccc21 | -60.8% |
| CCOC(=O)N1CCN(C(=O)c2ccc(OC)c(OC)c2)CC1 | 18.5% |
| O=C(NCc1ccccc1)C1(CC2CC(c3ccccc3)=NO2)CCNCC1 (stereo not drawn) | -7.21% |
| Cc1nc2ccc(Br)cn2c1C(=O)N/N=C\c1ccccc1[N+](=O)[O-] | 27.6% |
| Nc1ccc2ncccc2c1N | 6.47% |
| CN(C)S(=O)(=O)c1cccc(-c2cn3ccccc3n2)c1 | -2.91% |
| CCCCN(CC)CCNC(=O)c1cc2c(C)nc3ccccc3c2o1 | -53.5% |
| N#Cc1c(-c2ccccc2)cc(-c2ccccc2)nc1SCCC(=O)O | 18.4% |
| CN1CCC(N(C)CC(O)c2ccccc2)CC1.O=C(O)C(=O)O (stereo not drawn) | -6.05% |
| O=C(CNC(=O)c1ccccc1)OCCCOC(=O)CNC(=O)c1ccccc1 | 11.8% |
| O=C(N/N=C/c1cccc(Br)c1)c1ccc(Cn2cc(Br)cn2)o1 | -40.9% |

| Compound | hERG current change (%, negative = inhibition) at 10uM |
| --- | --- |
| CC(=O)N1c2ccc(S(=O)(=O)N3CCCC3C(=O)Nc3cccc(F)c3)cc2CC1C (stereo not drawn) | -32.8% |
| CCCCC[C@H](O)/C=C/C1=C(CCCCCCC(=O)O)C(=O)CC1 | 17.9% |
| COc1ccccc1-c1noc(CCC(=O)Nc2ccccc2Cl)n1 | -4.71% |
| CCc1cc(=O)oc2c(CNCc3ccc(OC)cc3OC)c(O)c(Cl)cc12.Cl | 13.3% |
| Cc1ccc(C2(C)NC(=O)N(CC(=O)NCc3ccccc3Cl)C2=O)cc1 (stereo not drawn) | 9.54% |
| c1ccc(C2CC(c3ccccc3)n3ncnc3N2)cc1 (stereo not drawn) | -17.3% |
| CCCc1nc(SCc2cccnc2)c2c(=O)n(C)c(=O)n(C)c2n1 | -57.3% |
| COc1ccc(C(=O)/C=C/Nc2cc(C)on2)cc1 | 3.9% |
| COc1ccccc1/C=C1/C(=O)ON=C1C | 12.5% |
| COC(=O)C1=C(c2cc3ccccc3s2)C[C@@H]2CC[C@H]1N2C(=O)NCCNC(C)=O | 2.06% |
| COc1ccc(Cn2c(C(F)(F)F)ccc(C(N)=O)c2=O)cc1 | 1.62% |
| CCN(CC)S(=O)(=O)c1cc(-c2nn(C)c(=O)c3ccccc23)ccc1C | -53.5% |
| CC(C(=O)OCC(=O)Nc1cccc(S(=O)(=O)N2CCOCC2)c1)N1C(=O)c2ccccc2C1=O (stereo not drawn) | -58% |
| COc1ccc2ccccc2c1CNCc1ccccn1.Cl | -51.8% |
| O=C(CCNC(=O)c1ccco1)NCCc1ccc(Cl)cc1 | -1.83% |
| CN(C)S(=O)(=O)N1CCN(C(=O)c2ccc3c(c2)OCO3)CC1 | 10% |
| O=C(c1ccccc1C(=O)N1CCN(c2ccccc2)CC1)N1CCN(c2ccccc2)CC1 | -29.7% |
| C/C=C/c1ccc(OCC(=O)O)c(OC)c1 | 12.4% |
| CN(c1ccc(OCC(=O)OCC(=O)NCc2ccco2)cc1)S(=O)(=O)c1ccc2ccccc2c1 | 2.22% |
| O=C(c1cccc(F)c1F)N1CCCC1 | 24.7% |
| COCCn1c(SCC(=O)N(C)C2CCS(=O)(=O)C2)nc2ccccc2c1=O (stereo not drawn) | -12.1% |

| Compound | hERG current change (%, negative = inhibition) at 10uM |
| --- | --- |
| CC(=O)Nc1ccc2nc(SCC(=O)N3CCOCC3)sc2c1 | 18.9% |
| O=C(Cn1cnc(S(=O)(=O)N2CCCCC2)c1)NCc1ccco1 | 8.34% |
| Cc1[nH]c2ccccc2c1C(=O)C(=O)N1CCC2(CC1)OCCO2 | 7.95% |
| CC(=O)c1ccc(S(=O)(=O)Nc2ccc(-n3cnnn3)cc2)cc1 | -6.16% |
| CCn1c(NN)nc2sc3c(c2c1=O)CCC3 | 17.5% |
| CCn1c(SCc2cc(=O)[nH]c3ccccc23)nnc1C1CC1 | 8.48% |
| CN(Cc1ccccc1)S(=O)(=O)c1ccc(Cl)c(C(=O)O)c1 | 9.33% |
| Cc1cc(NCCN2CCOCC2)n2c(nc3ccccc32)c1C#N | -6.09% |
| Cc1c(C(=O)N(Cc2ccccc2)Cc2cccs2)cnn1-c1ccc(Cl)cc1 | -3.32% |
| COc1ccc(C2c3c(ncn(CCCO)c3=N)Oc3ccc4ccccc4c32)cc1OC (stereo not drawn) | -28.8% |
| Clc1ccc(Nc2ccc(NCc3ccccc3)nn2)cc1 | -37.8% |
| CN(C)c1ccc(C2SCCN2C(=O)c2ccc([N+](=O)[O-])cc2)cc1 (stereo not drawn) | -66.7% |
| Nc1c(N(C(=O)Nc2ccc(Cl)c(Cl)c2)C2CCCC2)c(=O)[nH]c(=O)n1Cc1ccccc1 | 24.7% |
| CSc1ccc(CNC2CN3CCC2CC3)cc1.Cl (stereo not drawn) | -10.7% |
| Cc1oc(-c2cccs2)nc1CSCC(=O)NC1CC1 | -3.82% |
| O=[N+]([O-])c1cc(Br)c(O)c(/C=N/Nc2nnnn2-c2cccc3ccccc23)c1 | 0.778% |
| CCOc1ccc2oc(C(=O)O)c(C)c2c1 | 4.62% |
| NC(=O)C1CCN(C(=O)c2ccc(F)c(S(=O)(=O)N3CCOCC3)c2)CC1 | -0.931% |
| CCCn1c2c(c(=N)c3c1CCC3)CCCC2.I | 6.05% |
| CCCCn1c(C)cc2cc(O)ccc21 | -16.8% |
| COc1ccc(C(=O)C2CCCN(C3Cc4ccccc4C3)C2)c(OC)c1 (stereo not drawn) | -76.5% |

| Compound | hERG current change (%, negative = inhibition) at 10uM |
| --- | --- |
| CSc1ccccc1NC(=O)CSc1nnc(CNC(=O)c2ccccc2F)n1C | 11.2% |
| C[C@H](NC(=O)c1nc[nH]c1C(=O)N(C)Cc1ccccc1)C(=O)OC(C)(C)C | 5.67% |
| O=C(c1cnn(-c2ccccc2)c1-n1cccc1)N1CCN(C2CCCCC2)CC1 | -67.2% |
| Cc1ccc(-c2csc(N(CCCN3CCOCC3)C(=O)c3ccco3)n2)cc1.Cl | -19.1% |
| Cc1c(C(=O)N2CCOCC2)sc2nc(-c3ccccc3)cn12 | -11.2% |
| Nc1ncc(Br)cc1S(=O)(=O)NCCC(=O)N1CCN(c2ccccn2)CC1 | -55.4% |
| CCOC(=O)N1CCN(Cc2nc(N)nc(Nc3ccc(C)cc3)n2)CC1 | -57.2% |
| Cc1nn(-c2cc(N3CCOCC3)ccc2N)c(=O)c2ccccc12 | 0.574% |
| Cc1cc(/C=N/n2cnnc2)c(C)n1-c1ccccc1 | -4.02% |
| O=C(Cc1csc(NC(=O)c2ccccc2)n1)NO | 8.93% |
| Cc1cccc(-c2nn(-c3ccccc3)cc2C(=O)NCC(c2cccs2)N2CCOCC2)c1 (stereo not drawn) | -4.33% |
| O=c1[nH]c2cc3c(cc2cc1C(c1nnnn1C1CCCC1)N1CCSCC1)OCCO3 (stereo not drawn) | 13.6% |
| Cc1ccc(S(=O)(=O)N2CCCCC2CCNC(=O)C(=O)NCCc2ccco2)cc1 (stereo not drawn) | -33.1% |
| O=C(O)c1cccc(-n2cccc2/C=N/O)c1 | 11.4% |
| CCC(C(=O)O)n1nc(-c2ccccc2)c2cc(Cl)ccc21 (stereo not drawn) | 13.8% |
| CSc1ccc(CNC2CC2)cc1.Cl | -7.3% |
| CCN(CC)CCNC(=O)c1c(C)n(-c2ccccc2)c2cc(Br)c(OC)cc12 | -51.5% |
| COc1ccc(NC(=O)CCC(=O)Nc2cc(OC)c(NC(=O)c3ccco3)cc2OC)c(OC)c1 | 20.4% |
| Cc1ccc(-c2nc(-c3ccccn3)sc2CC(=O)O)cc1 | 2.76% |
| COC(=O)c1ccccc1NC(=S)N1CCC(N2CCCCC2)CC1 | -12.2% |
| COc1ccc(NC(=O)c2cccc(N3C(=O)C4C5C=CC(C5)C4C3=O)c2)cc1Cl (stereo not drawn) | 2.2% |
